Laboratory results taken from article PMC4336329 (PLoS ONE, 2015).
Screen size: about 310,000 compounds; about 14,000 (4.5%) showed an effect of 50% or more. Effects have a minus sign here. The full list was thinned out, with strong results kept by preference.

Molecular target: human ether-à-go-go-related gene (hERG) potassium channel (human, UniProt Q12809)
Test: primary screen, population patch clamp on CHO cells stably expressing hERG; higher = less effect of the substance
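Further: peak tail current of the secondary pulse compared with the same well before compound.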

Sequence of human ether-à-go-go-related gene (hERG) potassium channel (Q12809 whole entry, looked up): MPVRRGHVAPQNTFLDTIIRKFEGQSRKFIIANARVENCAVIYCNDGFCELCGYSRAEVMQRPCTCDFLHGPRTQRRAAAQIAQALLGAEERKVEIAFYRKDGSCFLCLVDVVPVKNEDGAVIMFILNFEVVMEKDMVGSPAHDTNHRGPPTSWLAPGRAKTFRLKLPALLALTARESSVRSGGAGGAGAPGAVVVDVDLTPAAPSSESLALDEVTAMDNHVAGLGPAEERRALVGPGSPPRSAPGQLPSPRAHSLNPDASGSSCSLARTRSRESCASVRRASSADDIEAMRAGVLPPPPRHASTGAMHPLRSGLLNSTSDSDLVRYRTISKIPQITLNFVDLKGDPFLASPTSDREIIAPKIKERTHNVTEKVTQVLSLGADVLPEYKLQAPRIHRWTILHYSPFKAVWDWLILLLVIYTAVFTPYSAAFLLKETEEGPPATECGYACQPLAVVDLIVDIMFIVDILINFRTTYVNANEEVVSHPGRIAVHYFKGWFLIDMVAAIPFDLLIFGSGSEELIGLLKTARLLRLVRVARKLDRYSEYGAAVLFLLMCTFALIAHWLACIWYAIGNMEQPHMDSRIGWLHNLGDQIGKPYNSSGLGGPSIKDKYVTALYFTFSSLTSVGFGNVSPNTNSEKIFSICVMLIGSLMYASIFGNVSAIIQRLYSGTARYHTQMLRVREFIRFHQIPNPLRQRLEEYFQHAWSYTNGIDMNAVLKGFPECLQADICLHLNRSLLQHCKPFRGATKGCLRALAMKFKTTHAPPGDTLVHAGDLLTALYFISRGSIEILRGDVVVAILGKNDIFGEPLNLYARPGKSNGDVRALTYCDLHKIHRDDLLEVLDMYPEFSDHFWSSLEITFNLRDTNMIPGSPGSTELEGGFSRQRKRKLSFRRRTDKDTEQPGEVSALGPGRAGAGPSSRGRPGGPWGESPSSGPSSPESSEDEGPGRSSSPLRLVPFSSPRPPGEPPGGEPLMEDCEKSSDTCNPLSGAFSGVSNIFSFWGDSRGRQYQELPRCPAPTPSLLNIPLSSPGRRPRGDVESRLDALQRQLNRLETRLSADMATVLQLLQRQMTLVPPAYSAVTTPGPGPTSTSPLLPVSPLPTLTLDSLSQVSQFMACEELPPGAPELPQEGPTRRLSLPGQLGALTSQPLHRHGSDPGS

Compound	hERG current change (%, negative = inhibition) at 10uM [%]
O=C(CCN1C(=O)C2C3C=CC(C3)C2C1=O)N1CCN(c2ccccc2F)CC1 (stereo not shown)	-4.87
C/C(=N\NC(=O)COc1ccc(C(C)(C)C)cc1)c1ccc(N2CCOCC2)cc1	5.99
O=C(Cc1ccccc1)NNc1c2ccccc2nc2ccccc12	12.3
Cc1sc2nc(CN3CCCC3)nc(N3CCN(S(=O)(=O)c4ccccc4)CC3)c2c1C	-67
C/C(N)=C(/C#N)C(=O)CSc1cc(C)c2cc(C)cc(C)c2n1	2.54
O=C(Nc1ccc(F)cc1)N1CCN(c2ccc(F)cc2)CC1	-67.8
C[C@@H]1CC=C[C@H]2[C@H]1C(=O)N(Cc1ccccc1)[C@H]2c1ccc(/C=C/c2ccccc2)cc1F	4.34
COc1ccc(N2CCN(C(=O)COC(=O)CCc3ccccc3)CC2)cc1	-0.829
O=C(C1CCCN(Cc2cccnc2)C1)N1CCCCC1.O=C(O)C(=O)O (stereo not shown)	7.77
CC(=O)c1ccc(N(CC(=O)NC2CCCCC2)C(=O)CNC(=O)c2ccco2)cc1	-7.74
CCOC(=O)C1CCCN(C(=O)/C=C/c2ccccc2[N+](=O)[O-])C1 (stereo not shown)	-12.6
O=C(NCc1ccc(F)cc1)C1CCCN(S(=O)(=O)c2cccc3nonc23)C1 (stereo not shown)	19.6
COc1cccc(NC(=O)CSc2ccc3nnc(-c4cccnc4)n3n2)c1	-37.5
CCCCN(C)C(=S)Nc1ccc2nc3n(c(=O)c2c1)CCCCC3	-81.2
CCOC(=O)COn1c(=O)c(=O)n(OC)c2ccccc21	17.8
COc1ccc(C(=O)N2CCN(c3ccc([N+](=O)[O-])c(-n4nc(C)cc4C)c3)CC2)cc1	-78.2
CC(O)C(=O)O.COc1ccc(CN(CC(O)COc2cccc3[nH]cc(C)c23)C(C)(C)C)cc1 (stereo not shown)	-60.6
CC(=NCCO)c1c(O)n(C2CCCCC2)c(=O)[nH]c1=O	-5.36
Cc1nc2ccc(NC(=O)N3CCC(c4ccccc4)C3)cc2nc1C (stereo not shown)	-11.4
Cc1[nH]n(-c2ccc([N+](=O)[O-])cc2)c(=O)c1C=NCCN1CCN(C(=O)c2ccccc2F)CC1	-71.2
CN(CC1CCCN(CCc2ccccc2F)C1)C(=O)c1ccoc1 (stereo not shown)	-66.7
CCN1CCN(CC(O)COCc2cc(OC)c(OC)c(OC)c2)CC1.Cl (stereo not shown)	22.2
O=C(CN1CCCN(S(=O)(=O)c2ccc(F)cc2)CC1)Nc1c(Cl)cccc1Cl	-27.1

Compound	hERG current change (%, negative = inhibition) at 10uM [%]
COc1cccc(CNCc2cccnc2)c1OCc1ccccc1.Cl	19.3
COc1ccc(-c2cc(C(=O)OCC(=O)N3CCCC3)c3ccccc3n2)cc1	-19.1
O=C(c1ccco1)N1CCN(c2nc3ccccc3c(=O)n2-c2ccccc2)CC1	-54.9
CC(C)N1CCN(Cc2cccc3nonc23)CC1CCO (stereo not shown)	1.05
Cc1cccnc1NC(=O)c1ccc(Cl)c(S(=O)(=O)N2CCCCC2)c1	-21.7
COc1ccccc1NC(=O)/C(=C/c1ccncc1)NC(=O)c1ccccc1	-10.6
CC1(C(=O)N2CCC(CC3CC(c4cccc(Br)c4)=NO3)(C(=O)NCC3CCCCC3)CC2)CC1 (stereo not shown)	-20.1
O=c1cc(CSc2ccccn2)c2ccccc2[nH]1	9.52
CC(=O)c1cccc(NS(=O)(=O)c2cc(OCC(N)=O)c(C)cc2Cl)c1	6.92
O=C(COc1ccc(/C=N/NC(=O)c2cc3ccccc3o2)cc1Br)Nc1ccccc1	19.3
CCOC(=O)c1ccc(S(=O)(=O)N2CCN(CC(O)COc3ccc(C#N)cc3)CC2)cc1.O=C(O)C(=O)O (stereo not shown)	-63.2
O=C(Nc1ccc(Cl)cc1)c1ccc2c(=O)n3c(nc2c1)CCCCC3	-32.5
CCO[C@@H]1OC(C(=O)N2CCN(Cc3ccc4c(c3)OCO4)CC2)=C[C@H](c2cn(C(C)=O)c3ccccc23)[C@H]1CCCO	-39.7
CN(C)c1ccc(C2C3C(=O)N(c4ccc(C(=O)O)cc4)C(=O)C3ON2c2ccccc2)cc1 (stereo not shown)	7.23
CCCOc1ccc(C(=O)NNC(=S)NC(=O)c2cccs2)cc1	16.7
CCN(CC)CCCNC(=O)c1cn(C)c2ccc(S(=O)(=O)N(C)C)cc2c1=O	3.07
CCCCOc1ccc(/C=N/Nc2cc(N3CCOCC3)nc(C)n2)cc1	-30.5
CCn1ccnc1CN1CCC(n2nccc2NC(=O)CCc2ccccc2)CC1	-3.91
COc1ccc(C(=O)Nc2ccc(Br)cn2)cc1S(=O)(=O)N1CCOCC1	-57.9
CCOC(=O)c1ccc(N2Cc3ccccc3C2=NC(=O)c2cccc([N+](=O)[O-])c2)cc1	10.7
CN(C)CCCN(C(=O)c1ccc(Br)s1)c1nc2cc3c(cc2s1)OCO3.Cl	-52
COc1cc(NC2=Nc3cccc4cccc2c34)cc(OC)c1OC	1.72
CCOC(=O)CCc1c(C)nc(SCCN2CCCC2)c(C#N)c1C	-63.9

Compound	hERG current change (%, negative = inhibition) at 10uM [%]
Cc1ccccc1N1CCN(S(=O)(=O)c2ccccc2)CC1	0.732
COCCNC(=O)c1cccc(OC2CCN(Cc3ccc(Cl)c(F)c3)CC2)c1	-37.5
COC(=O)c1cccc(NCN2C(=O)c3ccccc3C2=O)c1	1.11
Cc1[nH]n(-c2ccc([N+](=O)[O-])cc2)c(=O)c1C=NCCc1ccc(S(N)(=O)=O)cc1	10.7
CCCSc1nc2c(c(=O)[nH]c(=O)n2C)n1C	2.58
Cc1ccc(-c2ccc(/C=N/NC(=O)CN3CCCC3)o2)cc1Cl	-90.2
COc1cc(CC2(CCc3ccncc3)C(=O)N(C)C(=O)N(C)C2=O)cc(OC)c1OC	-8.33
COc1ccc(CNS(=O)(=O)c2ccc(S(=O)(=O)N3CCCCC3)cc2)cc1	7.34
Cc1nn2c(N3CCCC3)cc(C(C)C)nc2c1-c1ccccc1	3.92
CCOCCCN(C)C1CCN(C(=O)c2oc3ccccc3c2NC(=O)Cc2cccc([N+](=O)[O-])c2)CC1	-75.3
O=C(c1ccc2c(c1)OCO2)N1CCC2(CC1)OCCO2	-10.6
OC(CNCc1ccc2c(c1)OCO2)COc1ccccc1 (stereo not shown)	-5.74
COc1ccccc1CCN=C(N)NS(=O)(=O)c1ccc(C)c(C)c1	9.37
Cn1c(=O)n(Cc2ccc(Cl)cc2)c(=O)c2c1nc1n2CCN1Cc1ccco1	-21.5
COC(=O)c1ccc(-c2ccc(/C=N/N3C(=O)C4C5C=CC(CC5)C4C3=O)o2)cc1 (stereo not shown)	-16.1
CCOC(=O)C1(CCOc2ccccc2)CCN(Cc2ccc(O)cc2)CC1	-85.1
O=C(NNc1nc2ccccc2nc1C(F)(F)F)c1ccccc1	11.9
COc1ccc(S(=O)(=O)N2CCN(c3ccc4nnc(-c5ccc(F)cc5)n4n3)CC2)cc1	-19.4
Cc1cc(C)c2c(CN3CCN(C/C=C/c4ccccc4)CC3)cc(=O)oc2c1	-76.9
O=C(CN1CC[n+]2c(-c3ccccc3)csc21)c1ccc(Br)cc1.[Br-]	-40.6
O=C(CCC(=O)N1CCN(c2ccc(F)cc2)CC1)N1CCN(c2ccc(F)cc2)CC1	-43.9
COc1ccc(CCN(C)C(=O)Cc2ccc(-c3ccccc3)cc2)cc1OC	-0.187
CCOc1ccc(N(C(=O)/C=C/C(=O)Nc2cc(C)on2)C(C(=O)NC2CCCC2)c2ccccc2C)cc1 (stereo not shown)	-6.96

Compound	hERG current change (%, negative = inhibition) at 10uM [%]
S=C(NCCCc1ccccc1)Nc1ccccc1Cl	2.38
COCC(=O)Nc1nnc(SCC(=O)N2C(C)CCCC2C)s1 (stereo not shown)	15.2
Cc1cc(F)ccc1S(=O)(=O)N1CCCOC1CNC(=O)C(=O)NCc1cccnc1 (stereo not shown)	7.92
CCN(CC)CCn1c2c(c(SCC(=O)Nc3nc4ccccc4s3)nc1=O)CCCC2	-60.2
COc1ccc(CCC(=O)NCCOc2ccc(Cl)cc2)cc1	-7.98
COc1cc(NC(=O)CN2CCN(c3ccccc3F)CC2)c(C)cc1[N+](=O)[O-]	28.2
Cc1cccc(NC(=O)CNC(=O)CN2CCN(C)CC2)c1C	7.6
CC(C)CC(=O)NS(=O)(=O)c1ccc(NS(C)(=O)=O)cc1	11.7
Cc1ccc2c(c1)C1CN(C)CCC1N2S(=O)(=O)c1ccccc1F (stereo not shown)	-32.4
Cc1cccc2c1-c1sc(C(=O)NCCCN3CCCC(C)C3)cc1CO2 (stereo not shown)	-77.9
CCCCNC(=O)c1cccc(S(=O)(=O)N2CC3(C)CC2CC(C)(C)C3)c1 (stereo not shown)	-26.7
Cc1ccc(C)c(S(=O)(=O)C(C#N)c2nc3ccccc3nc2N2CC(C)OC(C)C2)c1 (stereo not shown)	4.01
Cc1cc(C(=O)N/N=C/c2cc(Br)c(Br)o2)n[nH]1	16
CCOC(=O)c1sc(NC(=O)CN2CCN(c3ccccc3)CC2)nc1C	-5.78
O=C(c1cccs1)N1CCN(C(=O)c2ccco2)c2ccccc2C1	-13.6
Cc1ccc2nc3c(cc(C(=O)NCc4ccco4)c(=N)n3C3CCCC3)c(=O)n2c1	-75.8
O=C(NCC(=O)N(Cc1ccccc1)C(C(=O)NC1CCCC1)c1ccncc1)c1ccco1 (stereo not shown)	5.71
Cc1ccc(NC(=O)CC2SC(=NCC3CCCO3)NC2=O)cc1Cl (stereo not shown)	-3.57
COc1ccc(NS(=O)(=O)c2cnc[nH]2)cc1	17.4
CN(CC(=O)Nc1ccccc1Cl)C(=O)COC(=O)c1ccc(Cl)nc1	4.99
Cc1nc2ccc(NC(=O)Cc3cccs3)cc2s1	11
NC(=O)c1ccc(NC(=O)c2cc(S(=O)(=O)N3CCCCC3)ccc2N2CCOCC2)cc1	-13.9
